From publication PMC5540273 (PLoS ONE, 2017)
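Note: KINOMEscan kinase panel screen.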

These compounds were tested on WNK1. Details: concentration: 1 μM,replicates: in singlicate; n = 1.
With `Cc1n[nH]c2ccc(-c3cc(OC[C@@H](N)Cc4ccccc4)cnc3-c3ccoc3)cc12.O=C(O)C(F)(F)F.O=C(O)C(F)(F)F` [GSK507358] the “%Inh” value was 8%.
`Cl.Oc1cc(-c2nc(-c3ccccc3)[nH]c2-c2ccncc2)ccc1Cl` [SB-386023] was tested, and the “%Inh” value was 0%.
With `CCn1c(-c2nonc2N)nc2c(C#CC(C)(C)O)nc(OCCN)cc21.Cl.Cl` [GSK902056] the “%Inh” value was 12%.
With `CCN(CC)CCOc1ccc(Nc2ncc3cc(-c4c(Cl)cccc4Cl)c(=O)n(C)c3n2)cc1` [SB-601273] the “%Inh” value was 26%.
With `CC(C)Nc1cc(-c2ccc3c(N)n[nH]c3c2)nc(N)n1` [GSK2221681] the “%Inh” value was 0%.
With `C=CC(=O)Nc1cc2c(Nc3ccc(F)c(Cl)c3)ncnc2cc1OCCCN1CCOCC1` [GW781483] the “%Inh” value was 16%.
In the case of `C[C@@H](Oc1cc(-c2cnn(C3CCNCC3)c2)cnc1N)c1c(Cl)ccc(F)c1Cl`, the “%Inh” value is reported as 11%.
With `CN(C)CCOc1ccc(-c2cc(-c3c[nH]nc3-c3ccccn3)ccn2)cc1` [GW835314] the “%Inh” value was 9%.
For `Cc1cc(C(=O)Nc2ccc(Oc3ccc4nc(NC(=O)C5CC5)cn4n3)cc2)nn1-c1ccccc1`, the “%Inh” value was 0%.
In the case of `Cl.Cl.Nc1nc(-c2ccc3c(N)n[nH]c3c2)cc(N2CCCC(NC(=O)c3ccccc3)C2)n1` (stereo not drawn) [GSK2286775], the “%Inh” value is reported as 37%.
For `COc1ccc(C[C@@H](CN)NC(=O)c2cc(Br)c(-c3ccnc4[nH]ccc34)s2)cc1.Cl.Cl` [GSK1389063], the “%Inh” value was 11%.
With `Cc1cc2cn[nH]c2cc1-c1cccc2c(N)c(C(N)=O)nnc12` the “%Inh” value was 21%.
